Compound activity: PubChem, National Center for Advancing Translational Sciences (NCATS)
KCNH2 WT inh: blocks the wildtype human KCNH2 potassium channel; Q12809; U2OS, BacMam KCNH2, thallium flux FluxOr; active compounds read low; activity change, % at 1.84 µM; 340,000 tested, 0.37% active;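 active = maximum activity change below -70%; inconclusive = maximum activity change between -70% and -50%; inactive = maximum activity change above -50%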; also: % is scaled to controls: 0 for no effect and ±100 for the full control effect
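U2OS cells transduced with wild-type KCNH2 virus are loaded with FluxOr dye for 45 min, and thallium flux is measured in kinetic reads before and after stimulation buffer. Rate constants are normalized to DMSO controls.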
TRPV1 ag: human TRPV1 agonism; 320,000 tested, 0.19% active; activation, % at 8.33 µM; TRPV1-expressing cells, Fluo-8 calcium influx, agonist mode; Q8NER1; in the data active = activation above about 80%; inconclusive = between about 30% and that limit; also: 0% is about no effect
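Cells expressing TRPV1 were dye-loaded with Fluo-8 and read kinetically: 10 s baseline, 3 min after compound (agonist portion), then 2 min after EC20 capsaicin (allosteric enhancer portion). Calcium-bound dye fluorescence at 480/520 nm.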
ClpP mod: qHTS Assay for Activators of ClpP; purified B. subtilis ClpP, FRET peptide cleavage, 20 min; 340,000 tested, 1.9% active; Potency, µM (highest dose often 57.5 µM), for inactives: top-dose activity change, negative = active; AID 651965, 2013; ATP-dependent Clp protease proteolytic subunit (Bacillus subtilis (strain 168)), P80244; active = well fitted falling curve with a large enough effect; inconclusive = small, poorly fitted or top-dose-only effect; inactive = no such curve, though single readings can be large or run the other way; also: potency is read from the fitted curve at half-maximal effect; the source files actives as falling curves though it sought activators and does not explain the sign; nearly all actives have a fitted effect of over 65% in size
Target sequence (P80244 whole entry, looked up): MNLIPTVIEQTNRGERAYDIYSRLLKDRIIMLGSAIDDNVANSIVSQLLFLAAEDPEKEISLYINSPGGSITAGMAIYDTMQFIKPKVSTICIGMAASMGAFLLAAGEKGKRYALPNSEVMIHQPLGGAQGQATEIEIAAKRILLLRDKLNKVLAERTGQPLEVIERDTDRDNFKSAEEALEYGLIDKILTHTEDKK
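ClpP 10 microg/mL final, pH 8 Tris/KCl buffer with BSA, glycerol, Tween-20; compound pinned in; FRET-FV substrate; RT 20 min; Ex320/Em430; ΔFRET vs ADEP 5.8 microM, DMSO, no enzyme.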
p53 reactivation: mutant p53 re-activation in reporter cells | Potency, µM (highest dose often 92.2 µM), for inactives: at the top dose activity change, positive = activation, most hits filed as activators | H1299 p53-A138V BP100-luciferase reporter, luminescence, 24 h | 320,000 tested, 0.063% active | AID 504706; also: potency is read from the fitted curve at half-maximal effect; % of control where 0% means no effect; nearly all actives have a fitted effect of over 45% in size
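H1299 (p53-null), stable ts p53-A138V + BP100-Luc; 1000 cells/well, Opti-MEM/10% FBS; cpd 4 pt, 1:5; 24 h, 37 deg C, 5% CO2; detection reagent 10 min RT; luminescence.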
KCNH2 3.1 block: KCNH2 3.1 (human) potassium channel inhibition | activity change, % (tested at about 1.8 µM) | 340,000 tested, 0.95% active | AID 720553 | U2OS KCNH2 3.1, thallium flux FluxOr; active compounds read low;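 active = maximum activity change below -70%; inconclusive = maximum activity change from -70% to -50%; inactive = maximum activity change above -50%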;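 also: thallium influx rate constant from kinetic fluorescence after stimulation buffer; % is scaled to controls: 0 for no effect and ±100 for the full control effect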
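Thallium flux via FluxOr fluorescence (Red40 quencher, 45 min loading) in U2OS cells virally expressing the KCNH2 3.1 isoform (1.77 x 10^8 /mL virus, overnight at 37 C). Rate constants from 2-min kinetic reads post-stimulation, normalised to positive and negative controls.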
TRPV1 PAM: potentiators of human vanilloid receptor 1 (TRPV1); Q8NER1; TRPV1-expressing cells, Fluo-8 calcium influx, capsaicin EC20 potentiation; potentiation, % at 8.33 µM; 320,000 tested, 0.02% active; AID 540277; in the data active = potentiation above about 80%; inconclusive = between about 30% and that limit; also: 0% is about no effect
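Cells expressing TRPV1 were dye-loaded with Fluo-8 and read kinetically: 10 s baseline, 3 min after compound (agonist portion), then 2 min after EC20 capsaicin (allosteric enhancer portion). Calcium-bound dye fluorescence at 480/520 nm.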
ClpP validation: validation of B. subtilis ClpP protease hits (inhibitors). shares compounds with ClpP mod. purified B. subtilis ClpP, FRET-FV substrate cleavage, 20 min. Potency, µM (doses to about 57.5 µM), for the others: at the top dose activity change, negative = inhibition, actives largely listed as inhibitors. 470 tested, 40% active. AID 743245; also: potency is read from the fitted curve at half-maximal effect; % is scaled to controls: 0 for no effect and ±100 for the full control effect; nearly all actives have a fitted effect of over 70% in size
* marks the source's active call; other numbers are inactive results; u = inconclusive; x = no result shown. Shown are actives, neighbours in structure and some others; about 2.6% of the full set was active somewhere. Unless noted, calls follow the shape of the dose curve; as a rule, active = well fitted curve in the direction sought with a large enough effect; inconclusive = small, poorly fitted or top-dose-only effect, or another doubt; inactive = no such curve, though single readings can be large; an effect the other way counts as inactive or inconclusive.

SMILES	KCNH2 WT inh	TRPV1 ag	ClpP mod	p53 reactivation	KCNH2 3.1 block	TRPV1 PAM	ClpP validation
O=C(NCCc1ccccc1)C1COc2ccccc2O1 (configuration not stated)	6	21	2%	6%	28	-9	x
CC(=O)NC(C)(c1ccccc1)c1nc(-c2cccc(C(F)(F)F)c2)cs1 (configuration not stated)	x	x	0%	x	x	x	x
CC(C)(O)C#Cc1ccc(C(=O)NCCC(=O)O)s1	4	-2	x	1%	-7	4	x
O=C(Nc1nc2nc(-c3ccccc3)cc(-c3ccccc3)n2n1)c1ccco1	-3	u	7.9µM*	-14%	5	-7	12µM*
Cc1nc2ccc([N+](=O)[O-])cc2c(=O)n1Cc1ccccc1Br	-2	2	41%	-1%	4	-5	-1%
CC(=O)N1N=C(c2ccncc2)OC12CCCC2	12	-1	10µM*	-5%	0	5	24µM*
COc1ccc2c(c1)CC(C(=O)N1CCC(C(N)=O)CC1)CO2 (configuration not stated)	x	x	-16%	x	x	x	x
COc1ccc(/C=N/N=C/c2ccc(OC)cc2)cc1	-3	2	-1%	4%	-27	-2	x
CC(C)CCNc1ncnc2c1nnn2Cc1ccccc1Cl	-30	27	10µM*	-5%	-10	-21	-2%
CC1Cc2ccccc2C[N+]1(C)CC(=O)c1cccc([N+](=O)[O-])c1 (configuration not stated)	x	x	-4%	x	x	x	x
COc1ccc(OC)c(NC(=O)CSc2cn(CC(=O)N3CCOCC3)c3ccccc23)c1	x	x	0%	x	x	x	x
O=C(NNC(=O)c1n[nH]c(=O)c2ccccc12)c1ccc(Br)cc1	-3	-3	x	1%	-7	8	x
COc1ccc(-c2nc(C#N)c(N3CCCCCC3)o2)cc1OC	9	16	47%	10%	-4	-14	x
COc1ccc(NC(=O)C2=C(C)Nc3nc(SCc4ccc(C)cc4C)nn3C2c2cccc(OC)c2OC)cc1 (configuration not stated)	x	x	81%	x	x	x	-19%
COCCCn1c(C(=O)NCCN2CCOCC2)cc2c(=O)n3cccc(C)c3nc21	1	1	3.2µM*	-11%	x	-8	24µM*
Cc1cccnc1NC(=O)c1ccc(S(=O)(=O)N2CCCCC2)cc1	5	-5	3.5µM*	-8%	0	7	0%
Cc1cc(O)c(C=Nc2ccc(Cl)cn2)c(=O)o1	34	-1	-22%	5%	-15	7	x
Cc1cccc(CC(=O)Nc2ccc(C(=O)N3CCCCC3)cc2)c1	-12	6	3.2µM*	0%	2	14	0%
CCC(CC)C(=O)N(C)c1c(C)nc2c(OCC(=O)C(C)(C)C)cccn12	x	x	-4%	x	x	x	x
CCn1c(-c2cccs2)nc2ccccc21	0	2	3.2µM*	2%	-25	2	14µM*
O=C(CN1CCCc2ccccc21)NC(=O)NCc1ccccc1	1	2	0%	0%	-2	-9	x
COc1ccc(C(=O)Nc2nnc(-c3cccs3)s2)cc1	-2	-6	93%	31%	-9	11	17µM*
O=C(Nc1ccc(Oc2ccc(NC(=O)c3ccco3)c(NC(=O)c3ccco3)c2)cc1)c1ccco1	-3	0	-6%	-17%	-10	14	x
CCc1ccccc1NC(=O)Cn1c2ncccc2c(=O)n1-c1ccccc1	x	x	4%	x	x	x	x
Cc1cccn2cc(-c3ccc(S(=O)(=O)N4CCOCC4)cc3)nc12	0	0	3.2µM*	1%	2	11	3.9µM*
SMILES	KCNH2 WT inh	TRPV1 ag	ClpP mod	p53 reactivation	KCNH2 3.1 block	TRPV1 PAM	ClpP validation
CC(C)CCn1c(N2CCN(Cc3ccccc3)CC2)nc2c1c(=O)[nH]c(=O)n2C	x	6	x	-7%	x	-3	x
CN1CCC(N(C)CC(=O)Nc2ccc3c(c2)OC(F)(F)O3)CC1	-9	x	x	-3%	-22	x	x
Cc1ccc(C)c(OCCCC(=O)NC2CCCCC2)c1	12	u	3.2µM*	x	1	-6	0%
CCCOc1ccc(Cn2c(=O)oc3ccc(C)cc32)cc1OC	-17	10	240%	-14%	-24	u	-1%
O=C1Cc2cc(S(=O)(=O)N3CCNCC3)ccc2N1	-3	x	104%	5%	-4	x	6%
COCC(=O)n1nc(-c2ccccc2)nc1NCc1ccccc1	3	1	x	-8%	13	5	x
COc1ccc(CCNC(=O)COC(=O)CCC(=O)c2cccs2)cc1OC	-4	x	x	7%	-14	x	x
CC(C)(C)NC(=O)CN(C(=O)C1(C)CC(=O)N=C2C=CC=CN21)C1CCCC1 (configuration not stated)	-24	1	u	19%	-12	-23	x
Cc1ccc(-c2nc(CS(=O)(=O)CC(=O)NC3CCCCCC3)c(C)o2)cc1	4	u	x	-4%	-2	-17	x
COc1ccccc1CNC(=O)Cn1nnnc1CN(C)C(C)C	1	1	-3%	8%	15	3	x
CNC(=O)c1sc2ncccc2c1-n1cccc1	x	x	0%	x	x	x	x
CCCN1CCN(CCCNC(=O)Cn2nc(C)n3c(cc4c(OC)cccc43)c2=O)CC1	x	x	4.5µM*	x	x	x	3.9µM*
COc1cc(-c2nc(-c3ccccc3)c(-c3ccc(F)cc3)[nH]2)cc2c1OCO2	-3	2	10µM*	-2%	-39	-5	22µM*
Cc1nn(CCC(=O)Nc2cc(F)ccc2F)c(=O)c2nn(-c3ccccc3)c(C)c12	x	x	-7%	x	x	x	x
c1ccc2nc(-c3nc4ccccc4o3)ccc2c1	9	-5	8.9µM*	8%	0	6	22µM*
COc1ccccc1C(=O)Nc1ccc(-c2nc3ccccc3s2)c(C)c1	x	x	2µM*	x	x	x	-1%
C=Cc1ccc(CSc2nc(-c3ccccc3C)nc3c2Cc2c(CO)cnc(C)c2O3)cc1	x	x	-3%	x	x	x	x
Cc1cccn2c(=O)c(C(=O)NCCc3ccccc3)cnc12	x	x	4%	x	x	x	x
